# Results: PubChem BioAssay (NCI)
# This is part of a sample that, as a whole, favours compounds with a hit. Of some 79,000 tested, about 15% had one in any assay. Values without a mark were called inactive. Calls of active or inactive are those of the source. Cut-off read from the data, not from the text of the source: active = growth inhibition above about 70%; inactive = the rest.
# Key:
# [1] = NCI Yeast Anticancer Drug Screen. Data for the mec2-1 strain (AID 157); conditions: S. cerevisiae mec2-1 strain, stronger effect = higher value
# Outline: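 Growth inhibition is read against vehicle-treated controls after compound exposure of the mec2-1 yeast strain, which is defective in DNA damage repair or cell cycle control.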
# [2] = NCI Yeast Anticancer Drug Screen. Data for the rad14 strain (AID 159);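 note: 0% = growth of vehicle-treated control cultures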; conditions: S. cerevisiae rad14 strain growth inhibition, stronger effect = higher value
# Outline: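 Yeast cells carrying a defined DNA-repair defect were exposed to compounds, and growth inhibition was calculated relative to vehicle-treated control cultures.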
# [3] = NCI Yeast Anticancer Drug Screen. Data for the sgs1 mgt1 strain (AID 161);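 note: 0% = growth of cultures given vehicle only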; conditions: S. cerevisiae sgs1 mgt1 strain, stronger effect = higher value
# Outline: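 Growth of a repair-deficient yeast mutant was monitored after compound treatment and expressed as inhibition relative to vehicle-treated cultures.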
# [4] = NCI Yeast Anticancer Drug Screen. Data for the bub3 strain (AID 167); conditions: S. cerevisiae bub3 mutant strain, stronger effect = higher value
# Outline: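 Compounds were applied to a genetically altered yeast strain carrying a cell-cycle control defect. Growth inhibition was scored against vehicle-treated controls.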
# [5] = NCI Yeast Anticancer Drug Screen. Data for the mlh1 strain (AID 171);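 note: 0% = growth of vehicle-treated control cultures of the same strain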; conditions: S. cerevisiae mlh1 strain growth inhibition, stronger effect = higher value
# Outline: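 Compounds are applied to a genetically altered yeast strain, and its growth is compared with that of vehicle-treated cultures to give percent inhibition.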
# [6] = NCI Yeast Anticancer Drug Screen. Data for the sgs1 strain (AID 173);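 note: 0% = growth of vehicle-only control cultures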; conditions: S. cerevisiae sgs1 mutant, stronger effect = higher value
# Outline: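 Compounds applied to genetically altered yeast; growth compared with vehicle-treated cultures to give % inhibition.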
# [7] = NCI Yeast Anticancer Drug Screen. Data for the mlh1 rad18 strain (AID 175); conditions: S. cerevisiae mlh1 rad18 strain growth inhibition, stronger effect = higher value
# Outline: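 Cells of a genetically altered yeast strain, deficient in DNA damage repair, were treated with compound. Their growth was then compared with that of vehicle-treated cultures to give inhibition.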
# [8] = NCI Yeast Anticancer Drug Screen. Data for the rad18 strain (AID 177); conditions: S. cerevisiae rad18 mutant growth inhibition, stronger effect = higher value
# Outline: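 Compounds are applied to a repair-deficient yeast strain, and growth is compared with that of vehicle-treated cultures to give percent inhibition.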
# [9] = NCI Yeast Anticancer Drug Screen. Data for the rad52 strain (AID 147);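 note: 0% = growth of vehicle-treated control cultures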; conditions: S. cerevisiae rad52 mutant growth inhibition, stronger effect = higher value
# Outline: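 DNA repair-defective yeast; compound exposure; growth scored against vehicle controls.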
# [10] = NCI Yeast Anticancer Drug Screen. Data for the wt1 strain (AID 149);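 note: 0% = growth of vehicle-treated wt1 cultures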; conditions: S. cerevisiae wt1 strain (SPY 50644) growth inhibition, stronger effect = higher value
# Outline: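 Yeast wt1 strain exposed to compounds; growth inhibition measured relative to vehicle-treated controls.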
# [11] = NCI Yeast Anticancer Drug Screen. Data for the mgt1 strain (AID 153); conditions: S. cerevisiae mgt1 mutant growth inhibition, stronger effect = higher value
# Outline: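 Growth inhibition relative to vehicle controls was scored for the mgt1 yeast strain after compound exposure.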
# [12] = NCI Yeast Anticancer Drug Screen. Data for the rad50 strain (AID 155);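 note: 0% = growth of vehicle-only cultures of the same strain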; conditions: S. cerevisiae rad50 strain growth inhibition, stronger effect = higher value
# Outline: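 Yeast carrying a defined DNA repair defect were exposed to test compounds, and growth was compared with vehicle-treated controls to give percent inhibition.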
# [13] = NCI Yeast Anticancer Drug Screen. Data for the CLN2oe strain (AID 163);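 note: 0% = growth of vehicle-only control cultures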; conditions: S. cerevisiae CLN2oe strain, stronger effect = higher value
# Outline: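 Compound-treated yeast; growth vs vehicle ctrl = % inhibition. Genetically altered strain (cell-cycle control).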
# [14] = NCI Yeast Anticancer Drug Screen. Data for the cln2 rad14 strain (AID 165);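 note: 0% = growth equal to vehicle treated cultures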; conditions: S. cerevisiae cln2 rad14 strain, stronger effect = higher value
# Outline: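 Growth inhibition, relative to vehicle-treated controls, is the read-out. The test organism is a yeast strain with defined genetic alterations, cln2 rad14.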
# [15] = NCI Yeast Anticancer Drug Screen. Data for the wt2 strain (AID 169);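 note: 0% = growth of vehicle-treated yeast cultures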; conditions: S. cerevisiae wt2 strain growth inhibition, stronger effect = higher value
# Outline: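 Compound exposure of yeast; growth compared with vehicle controls; inhibition reported.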
# [16] = at 5.0 µM (retest, dose inferred, filed as 0.5)
# [17] = at 50.0 µM (retest, dose inferred, filed as 5.0)
smiles,measurement,setting,value
ClCCn1c(CCl)nc2ccc(Cl)cc21,growth inhibition,[1]; at 100.0 µM,95% (active)
same,growth inhibition,[2]; at 1.2 µM,-8%
same,growth inhibition,[2]; at 3.7 µM,0%
same,growth inhibition,[2]; at 11.0 µM,10%
same,growth inhibition,[2]; at 33.0 µM,70% (active)
same,growth inhibition,[2]; at 100.0 µM,99% (active)
same,growth inhibition,[3]; [16],18%
same,growth inhibition,[3]; [17],73% (active)
same,growth inhibition,[3]; at 50.0 µM,83.6% (active)
same,growth inhibition,[4]; at 1.2 µM,-20%
same,growth inhibition,[4]; at 3.7 µM,-25%
same,growth inhibition,[4]; [16],13%
same,growth inhibition,[4]; at 11.0 µM,-15%
same,growth inhibition,[4]; at 33.0 µM,60%
same,growth inhibition,[4]; [17],46%
same,growth inhibition,[4]; at 50.0 µM,81.5% (active)
same,growth inhibition,[4]; at 100.0 µM,96% (active)
same,growth inhibition,[5]; at 1.2 µM,-30%
same,growth inhibition,[5]; at 3.7 µM,-31%
same,growth inhibition,[5]; at 11.0 µM,-18%
same,growth inhibition,[5]; at 33.0 µM,67%
same,growth inhibition,[5]; at 100.0 µM,98% (active)
same,growth inhibition,[6]; at 1.2 µM,-19%
same,growth inhibition,[6]; at 3.7 µM,-31%
same,growth inhibition,[6]; at 11.0 µM,10%
same,growth inhibition,[6]; at 33.0 µM,60%
same,growth inhibition,[6]; at 100.0 µM,98% (active)
same,growth inhibition,[7]; [16],26%
same,growth inhibition,[7]; [17],75% (active)
same,growth inhibition,[7]; at 50.0 µM,79% (active)
same,growth inhibition,[8]; at 1.2 µM,-29%
same,growth inhibition,[8]; at 3.7 µM,-14%
same,growth inhibition,[8]; at 11.0 µM,30%
same,growth inhibition,[8]; at 33.0 µM,78% (active)
same,growth inhibition,[8]; at 100.0 µM,98% (active)
N#CC(=C1C=CC(=NO)C=C1)c1ccccc1,growth inhibition,[9]; at 1.2 µM,6%
same,growth inhibition,[9]; at 3.7 µM,24%
same,growth inhibition,[9]; at 11.0 µM,98% (active)
same,growth inhibition,[9]; at 33.0 µM,99% (active)
same,growth inhibition,[9]; at 100.0 µM,99% (active)
same,growth inhibition,[10]; at 1.2 µM,3%
same,growth inhibition,[10]; at 3.7 µM,13%
same,growth inhibition,[10]; at 11.0 µM,99% (active)
same,growth inhibition,[10]; at 33.0 µM,99% (active)
same,growth inhibition,[10]; at 100.0 µM,99% (active)
same,growth inhibition,[11]; at 1.2 µM,1%
same,growth inhibition,[11]; at 3.7 µM,24%
same,growth inhibition,[11]; at 11.0 µM,99% (active)
same,growth inhibition,[11]; at 33.0 µM,99% (active)
same,growth inhibition,[11]; at 100.0 µM,99% (active)
same,growth inhibition,[12]; at 1.2 µM,4%
same,growth inhibition,[12]; at 3.7 µM,26%
same,growth inhibition,[12]; [16],30%
same,growth inhibition,[12]; at 11.0 µM,98% (active)
same,growth inhibition,[12]; at 33.0 µM,99% (active)
same,growth inhibition,[12]; [17],99% (active)
same,growth inhibition,[12]; at 50.0 µM,99.3% (active)
same,growth inhibition,[12]; at 100.0 µM,99% (active)
same,growth inhibition,[1]; at 1.2 µM,-3%
same,growth inhibition,[1]; at 3.7 µM,14%
same,growth inhibition,[1]; [16],19%
same,growth inhibition,[1]; at 11.0 µM,99% (active)
same,growth inhibition,[1]; at 33.0 µM,99% (active)
same,growth inhibition,[1]; [17],99% (active)
same,growth inhibition,[1]; at 50.0 µM,99.5% (active)
same,growth inhibition,[1]; at 100.0 µM,99% (active)
same,growth inhibition,[2]; at 1.2 µM,5%
same,growth inhibition,[2]; at 3.7 µM,24%
same,growth inhibition,[2]; at 11.0 µM,98% (active)
same,growth inhibition,[2]; at 33.0 µM,99% (active)
same,growth inhibition,[2]; at 100.0 µM,99% (active)
same,growth inhibition,[3]; [16],35%
same,growth inhibition,[3]; [17],99% (active)
same,growth inhibition,[3]; at 50.0 µM,99.4% (active)
same,growth inhibition,[13]; at 1.2 µM,2%
same,growth inhibition,[13]; at 3.7 µM,10%
same,growth inhibition,[13]; at 11.0 µM,97% (active)
same,growth inhibition,[13]; at 33.0 µM,99% (active)
same,growth inhibition,[13]; at 100.0 µM,99% (active)
same,growth inhibition,[14]; [16],-1%
same,growth inhibition,[14]; [17],99% (active)
same,growth inhibition,[14]; at 50.0 µM,99.2% (active)
same,growth inhibition,[4]; at 1.2 µM,-21%
same,growth inhibition,[4]; at 3.7 µM,-19%
same,growth inhibition,[4]; [16],35%
same,growth inhibition,[4]; at 11.0 µM,94% (active)
same,growth inhibition,[4]; at 33.0 µM,97% (active)
same,growth inhibition,[4]; [17],99% (active)
same,growth inhibition,[4]; at 50.0 µM,99.3% (active)
same,growth inhibition,[4]; at 100.0 µM,99% (active)
same,growth inhibition,[15]; at 1.2 µM,4%
same,growth inhibition,[15]; at 3.7 µM,41%
same,growth inhibition,[15]; at 11.0 µM,99% (active)
same,growth inhibition,[15]; at 33.0 µM,99% (active)
same,growth inhibition,[15]; at 100.0 µM,99% (active)
same,growth inhibition,[5]; at 1.2 µM,3%
same,growth inhibition,[5]; at 3.7 µM,15%
same,growth inhibition,[5]; at 11.0 µM,99% (active)
same,growth inhibition,[5]; at 33.0 µM,99% (active)
same,growth inhibition,[5]; at 100.0 µM,99% (active)
same,growth inhibition,[7]; [16],64%
same,growth inhibition,[7]; [17],99% (active)
same,growth inhibition,[7]; at 50.0 µM,99.4% (active)
same,growth inhibition,[8]; at 1.2 µM,12%
same,growth inhibition,[8]; at 3.7 µM,43%
same,growth inhibition,[8]; at 11.0 µM,99% (active)
same,growth inhibition,[8]; at 33.0 µM,99% (active)
same,growth inhibition,[8]; at 100.0 µM,99% (active)
